VDR inhibitor: vitamin D3 receptor (human) inhibition | 400,000 tested, 0.93% active | AID 504847 | VDR-SRC2-3 peptide fluorescence polarization, 2 h | Potency, µM, for inactives: max response, negative = inhibition, actives largely listed as inhibitors | P11473; note: % is set by controls: 0 for no effect and ±100 for the full control effect
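Inhibition of the VDR/SRC2-3 peptide interaction is quantified by fluorescence polarization. Compounds (23 nl, pintool) incubate with the reagents for 2 hours at ambient room temperature.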
Sfp PPTase inh: Sfp phosphopantetheinyl transferase inhibition; AID 1490; Biochemical Sfp PPTase activity, qHTS; Q9F4F7; 310,000 tested, 3.5% active; Potency, µM, for inactives: largest response in the series, negative = inhibition, actives largely listed as inhibitors;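 note: the enzyme is Sfp with the accession as filed and its product quenches rhodamine fluorescence; 0% = enzyme reaction without inhibitor and -100% = no enzyme wells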
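After 15 min at room temperature with compound, 15 nM Sfp received 5 uM rhodamine-CoA plus 12.5 uM BHQ-2-ybbR (50 mM Hepes pH 7.6, 10 mM MgCl2). Rate came from the fluorescence difference over 30 min, ex 525/em 598 nm.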
ALOX12 inh: blocks human arachidonate 12S-lipoxygenase; purified 12hLO, xylenol orange hydroperoxide absorbance; P18054; AID 1671190; Potency, µM (series often up to 108 µM), without a hit: top-dose activity change, negative = inhibition, usual class: inhibitors; 580,000 tested, 1.1% active; note: % is set by controls: 0 for no effect and ±100 for the full control effect
Target sequence (P18054 whole entry, looked up): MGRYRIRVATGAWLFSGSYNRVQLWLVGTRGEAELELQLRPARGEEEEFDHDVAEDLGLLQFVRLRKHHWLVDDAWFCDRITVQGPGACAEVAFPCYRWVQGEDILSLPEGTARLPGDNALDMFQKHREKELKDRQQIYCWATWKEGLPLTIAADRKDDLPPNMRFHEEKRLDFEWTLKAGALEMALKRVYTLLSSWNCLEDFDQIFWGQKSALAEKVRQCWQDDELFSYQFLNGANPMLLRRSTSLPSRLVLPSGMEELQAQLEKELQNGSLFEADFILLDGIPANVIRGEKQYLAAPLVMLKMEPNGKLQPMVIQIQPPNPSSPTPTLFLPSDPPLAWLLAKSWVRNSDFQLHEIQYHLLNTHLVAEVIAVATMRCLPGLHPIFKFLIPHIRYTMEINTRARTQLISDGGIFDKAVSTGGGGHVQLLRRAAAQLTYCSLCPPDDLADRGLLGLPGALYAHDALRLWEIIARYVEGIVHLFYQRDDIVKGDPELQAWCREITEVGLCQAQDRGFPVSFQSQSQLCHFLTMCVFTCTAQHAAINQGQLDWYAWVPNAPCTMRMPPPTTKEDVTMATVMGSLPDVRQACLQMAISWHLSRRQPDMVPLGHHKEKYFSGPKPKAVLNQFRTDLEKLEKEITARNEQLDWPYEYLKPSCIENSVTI
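Purified human 12hLO (150 nM final) in 25 mM Hepes, 0.01% Triton X-100, pH 7.0 was preincubated 15 min at room temperature with compound. Then 40 uM arachidonic acid was added, 30 min. Hydroperoxide was read by Fe-XO absorbance ratio 573/405 nm.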
G9a inh: blocks human histone lysine methyltransferase G9a; Q96KQ7; G9a H3K9 monomethylation, AlphaScreen, 2 h; Potency, µM (titrated, usually from 102 µM), for inactives: at the top dose activity, negative = inhibition, actives largely listed as inhibitors; 350,000 tested, 8.8% active; AID 504332; note: % is set by controls: 0 for no effect and ±100 for the full control effect; nearly all actives have a fitted effect of over 75% in size
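Chemiluminescent proximity detection of H3K9 monomethylation, read after 10 min bead incubation in the dark. Reaction: 20 nM G9a, 500 nM biotin-H3K9 peptide, 20 uM SAM cofactor, 2 h, room temperature, following 15 min enzyme-compound preincubation.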
GRP78 ERSR act: ER stress response induction in glioma; Potency, µM, without a hit: at the highest dose activation, most hits filed as activators; U87-MG GRP78 promoter luciferase reporter, 16 h; 420,000 tested, 0.02% active; AID 602332; note: series mostly up to about 76 µM; % of control where 0% means no effect; nearly all actives have a fitted effect of over 35% in size
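Stably transfected U87-MG human glioma cells carrying a GRP78-based luminescent sensor were seeded at 1000 cells/well, pin-dosed with compounds and incubated 16 h. Luciferase reagent was then added, and end-point luminescence was read after 10 min at room temperature.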
* = called active by the depositor; u = inconclusive; x = no result given; ! = a repeat was not active; [ ] = remark or other dose. Shown is part of a subset that was picked to be rich in hits. Calls come from the whole dose curve; as a rule, active = well fitted curve in the direction sought with a large enough effect; inconclusive = small, poorly fitted or top-dose-only effect, or another doubt; inactive = no such curve, though single readings can be large; an effect the other way counts as inactive or inconclusive. Potency is the fitted concentration of half-maximal effect.

SMILES	VDR inhibitor	Sfp PPTase inh	ALOX12 inh	G9a inh	GRP78 ERSR act
NC(=O)NC(=O)COC(=O)c1ccc(Cl)c(S(=O)(=O)N(Cc2ccccc2)c2ccc(Cl)cc2)c1	-8.9%	27.9%	-2.8%	3.1%[59 µM]	-0.2%
COc1ccc2c(c1)CCCN2C(=O)c1cc2cc(Cl)ccc2nc1C	x	x	44.7µM*	x	x
CCN(CC)S(=O)(=O)c1ccc2[nH]c(=O)cc(C(=O)N(C)Cc3ccccc3C)c2c1	x	x	-2.8%	x	x
Cc1ccc(/C(=C\CN2CCCC2)c2ccccn2)cc1	5.1%	-9.8%	-0.1%	7.52µM*!	1.2%
N#C/C(=C\N1CCN(Cc2ccc3c(c2)OCO3)CC1)c1nc2ccccc2s1	8.0%	-4.9%	-9.2%	39.8µM*	1.8%
O=c1c(CCc2ccccc2)nc2cnc(N3CCNCC3)nc2n1CCc1ccccc1	u	39.8µM*	-4.0%	6.7%[12.7 µM]	-5.7%
O=C(CSc1nnc(Cc2cccs2)n1Cc1ccco1)Nc1ccc(Cl)cc1Cl	-1.5%	28.2µM*	u	u	-0.9%
COc1ccccc1NC(=S)NNC(=O)c1nn(C)c(C)c1Cl	-8.6%	1.5%	0.0%	u	3.2%
N=C(N)SCc1ncccc1O	-8.2%	-22.8%	-14.3%	17.8µM*	-5.5%
COc1ccc(-c2c(C)c3cc(OS(=O)(=O)c4ccccc4)ccc3oc2=O)cc1OC	x	x	-19.1%	x	x
O=C1C2CC=C(Cl)CC2C(=O)N1CC1OCCc2ccccc21 (configuration not stated)	-11.4%	-14.8%	20µM*	u	-2.5%
CC(C)OCCCNC(=S)Nc1ccc(S(N)(=O)=O)cc1	u	2.24µM*	u	10µM*	-5.9%
Cc1cc(C(F)F)nn1Cc1nc2c3c4c(sc3ncn2n1)CC(C)CC4 (configuration not stated)	x	x	61.9%	x	x
COc1ccc(S(=O)(=O)N2CCN(C3CC4CCC3C4)CC2)cc1 (configuration not stated)	8.7%	-7.8%	u	22.4µM*	0.5%
COc1cc(C2C(C(C)=O)=C(O)C(=O)N2CCc2c[nH]c3ccccc23)ccc1O (configuration not stated)	-9.1%	-5.3%	-5.5%	50.1µM*	-1.7%
CC(C)CN(C(=O)CCCc1nc2ccccc2c(=O)[nH]1)c1c(N)n(Cc2ccccc2)c(=O)[nH]c1=O	-2.8%	x	u	39.8µM*	-2.0%
Cc1cc(C2=NNC(=NC3CC3)SC2)c(C)n1Cc1ccco1	u	u	u	25.1µM*	-13.3%
COc1cc2c(cc1OC)-c1n[nH]c(=S)n1C(C)(C)C2	-3.8%	-11.3%	-27.8%	3.98µM*	10.6%
CC1(C)OC(C)(C)/C(=C/Nc2ccc(O)cc2)C1=O	-3.7%	u	u	8.91µM*	-2.0%
COc1ccc(OC)c(COC(=O)c2cc(OC)ccc2Br)c1	x	x	1.4%	x	x
O=c1cc(-c2ccc(F)cc2)oc2ccc(Cl)cc12	x	x	-22.6%	x	x
COc1ccccc1CN(Cc1cc2c(C)ccc(C)c2[nH]c1=O)Cc1nnnn1Cc1ccco1	2.7%	20µM*	u	12.6µM*	-6.2%
CC(=O)C1=C(O)C(=O)N(Cc2ccccc2)C1c1ccccc1F (configuration not stated)	-8.8%	15.6%	-36.9%	u	-2.0%
CCC1(C)Cc2ccccc2-c2c1c(=O)n(-c1ccc(C)cc1)c1nnnn21 (configuration not stated)	2.3%	-1.4%	0.0%	50.1µM*	5.3%
O=c1[nH]c(Nc2ccccc2)cc2cc(Br)ccc12	-11.1%	x	15.8µM*	x	-2.8%
SMILES	VDR inhibitor	Sfp PPTase inh	ALOX12 inh	G9a inh	GRP78 ERSR act
CCCCCc1ccc(-c2ccc(-c3ccc(C#N)cc3)nc2)cc1	x	x	0.0%	x	x
Cc1ccc(Nc2nc(-c3ccc(S(=O)(=O)N4CCCC4)cc3)cs2)cc1C	-1.4%	-19.0%	-22.6%	44.7µM*	0.4%
O=[N+]([O-])c1ccc(NC(=S)N2CCN(S(=O)(=O)c3ccccc3)CC2)cc1	-5.2%	10.2%	137.6%	50.1µM*	-4.5%
Cc1cccc(N(CC(O)Cn2cnc3ccccc32)S(=O)(=O)c2ccccc2)c1 (configuration not stated)	x	x	-69.1%	x	x
Cn1c(SCC(=O)Nc2cc(S(=O)(=O)N3CCCCCC3)ccc2Cl)nnc1C1CC1	x	x	-8.5%	x	x
O=C1OC(c2ccccc2)=C/C1=C\N1CCOCC1	87.4%	u	u	8.91µM*	5.1%
CC(C)[C@H]1c2ccc(F)cc2CC[C@@]1(CCN(C)CCCc1nc2ccccc2[nH]1)OC(=O)C1CC1	-27.3%	44.7µM*	u	12.6µM*	-12.0%
COCCN1CN=C(Nc2nc(C)c3cccc(OC)c3n2)NC1	x	x	-1.2%	x	x
Cc1ccc(S(=O)(=O)N(C)C)cc1NC(=O)c1nn(Cc2ccccc2)c(=O)c2ccccc12	x	x	6.8%	x	x
COCCNC(=O)/C=C/c1ccc(C(C)(C)C)cc1	x	x	-25.0%	x	x
Oc1ccccc1CNCCCN1CCOCC1	-11.5%	-14.0%	u	8.91µM*	-8.1%
CCCCC(NC(=O)Cc1c(C)c2cc3c4c(oc3cc2oc1=O)CCCC4)C(=O)O (configuration not stated)	-13.8%	-19.0%	-6.2%	u	0.1%
COc1ccc(/C=C2/C(=O)ON=C2C)cc1Br	u	u	u	u	-1.9%
Cc1cc(C)nc(SCCc2ccncc2)n1	u	-5.7%	0.0%	3.98µM*	-1.8%
N[C@H](C(=O)O)C(O)C(O)C(O)CO (some centres not stated)	-1.1%	5.2%	x	x	-0.6%
CCCOc1ccc(NC(=O)COc2ccc(C)c(C)c2)c2cccnc12	x	x	7.5%	x	x
COc1ccc(C(=O)NC(=S)NNC(=O)c2ccc3ccccc3n2)cc1	6.9%	12.7%	u	12.6µM*	-1.2%
O=S(=O)(c1ccc(Cl)cc1)N1CCN(C2CCN(Cc3ccccc3)CC2)CC1	0.5%	12.8%	0.0%	-6.4%	-3.7%
O=C(CSc1cn(CC(=O)N2CCOCC2)c2ccccc12)Nc1ccc(Br)cc1	x	x	-4.7%	x	x
COc1ccc(-n2c(CCC(=O)O)ccc2-c2ccccc2)cc1	-6.1%	-24.3%	-6.2%	50.1µM*	-3.2%
CCN1CCN(c2ccc(S(=O)(=O)N3CCCCC3)cc2NC(=O)c2ccccc2)CC1	-2.6%	x	u	10µM*	-5.0%
CNC(=S)Nc1ccc2nc(C)c(C)nc2c1	16.2%	u	-25.5%	u	-3.9%
Cc1ccc(C)c(Nc2ncnc3sccc23)c1	x	x	3.6%	x	x
O=C(Nc1ccc(C(O)(C(F)(F)F)C(F)(F)F)cc1)c1ccc(Br)cc1	x	x	2.4%	x	x
Cc1ccc(/C=C2\SC(=S)N(/N=C/c3cc([N+](=O)[O-])ccc3O)C2=O)o1	u	25.1µM*	x	6.31µM*	-2.1%
N#Cc1cc2ccccc2n2nnnc12	-4.0%	6.2%	-4.3%	50.1µM*	-3.0%
Cc1nc(CCNC(=O)Cc2ccsc2)no1	x	x	35.5µM*	x	x
CCC(=O)Nc1cc(C)ccc1NC(=O)c1cccs1	x	x	0.3%	x	x

Assay outcomes (PubChem BioAssay)
